Laboratory results as given in PubChem BioAssay.

Columns and labels:
[1] = system: Botulinum neurotoxin type F light chain protease (Clostridium botulinum); experiment: Botulinum neurotoxin type F light chain protease inhibition, multiplex microsphere flow cytometry, validation set (AID 588459); conditions: multiplex microsphere protease substrate cleavage assay, at 10 µM, stronger effect = higher value
[2] = biological target: Botulinum neurotoxin type A (Clostridium botulinum) (UniProt P0DPI0); experiment: BoNT/A light chain protease inhibitors, biochemical, multiplex microsphere flow cytometry, validation set (AID 588460); conditions: at 10 µM, stronger effect = higher value
[3] = biological target: Lethal factor (Bacillus anthracis) (UniProt P15917); experiment: Lethal factor protease inhibitors, Bacillus anthracis, multiplex microsphere cleavage assay, validation set (AID 588461); conditions: flow cytometry, at 10 µM, stronger effect = higher value

Measured: inhibition

COCCCNc1nc2c([nH]1)c(=O)[nH]c(=O)n2C
inactive: [1] 2.6% | [2] 1.1% | [3] 1.3%

CCc1ccc(CN(C)Cc2nc(Cc3ccccc3)no2)nc1
inactive: [1] 1.4% | [2] 0.5% | [3] 1.2%

CCCCCC(O)c1cccc(OCc2ccc3ccccc3n2)c1 (stereo unspecified)
inactive: [1] 0.9% | [2] 0.6% | [3] -0.8%

CSCC[C@H](NC(=O)OC(C)(C)C)C(=O)N1CCC(C(=O)N[C@@H](C)C(=O)O)CC1
inactive: [1] -3.4% | [2] 0.4% | [3] -4.2%

O=C(Nc1ccccc1)c1ccccc1CCc1ccccc1
inactive: [1] 0.9% | [2] -3.7% | [3] 3.9%

c1ccc2c(c1)CCCC2C1=NCCN1 (stereo unspecified)
inactive: [1] 0.7% | [2] 0.9% | [3] 0.6%

COc1ccc2[nH]c(=O)c3c(c2c1)OC(C)(C)C=C3
inactive: [1] 1.1% | [2] 0.3% | [3] -4.6%

C(=C/c1nccc2c1[nH]c1ccccc12)/c1ccc2c(c1)OCO2
inactive: [1] 3.2% | [2] 6.7% | [3] -1.4%

O=[N+]([O-])c1cc(/C=N/n2cnnc2)ccc1N1CCCC1
inactive: [1] -0.9% | [2] -0.6% | [3] -3.3%

COc1cc(NS(=O)(=O)c2ccc(N)cc2)nc(OC)n1
inactive: [1] 1.2% | [2] 1.1% | [3] 0.1%

COc1ccc(Cc2noc(CN(C)CCN3CCc4ccccc4C3)n2)cc1OC
inactive: [1] -1.9% | [2] -0.3% | [3] -7.4%

CC/C(=C1/C(=O)CC(C)(C)C(C(=O)OC)C1=O)N1CCCC1 (stereo unspecified)
inactive: [1] -4.4% | [2] -1.4% | [3] -9.3%

O=C(CCN1CCC(c2ccccc2)C1)c1ccc2c(c1)OCCO2 (stereo unspecified)
inactive: [1] 4.6% | [2] -0.2% | [3] -1.8%

CC(=O)OC1c2c(ccc3ccc(=O)oc23)OC(C)(C)C1OC(=O)CC(C)C (stereo unspecified)
inactive: [1] -0.2% | [2] -1.5% | [3] -3.2%

Brc1c(NC2=NCCN2)ccc2nccnc12
inactive: [1] -5.6% | [2] -0.8% | [3] -2.9%

O=C1NCC2=C1C(c1ccccc1)Nc1ccccc1N2 (stereo unspecified)
inactive: [1] 2.4% | [2] 0.1% | [3] -4.9%

COC(=O)c1ccccc1OCCOCCOc1cccc2ccc(C)nc12
inactive: [1] 0.3% | [2] 3.8% | [3] -4%

CN1CCN(C2=Nc3ccccc3Oc3ccc(Cl)cc32)CC1
inactive: [1] -0.8% | [2] -1.8% | [3] -3.9%

COc1ccc2c(CCNC(=O)c3ccc([N+](=O)[O-])cc3)c[nH]c2c1
inactive: [1] 1.6% | [2] -0.5% | [3] -5%

COc1cc2c(cc1OC)C(C)=NC1(CCCCC1)C2
inactive: [1] 9.8% | [2] 4.8% | [3] -0.4%

CC(C)C(=O)Nc1c(O)c2ccccc2[nH]c1=O
inactive: [1] 3.5% | [2] -0.8% | [3] 1.1%

COc1ccc(-c2[nH]ncc2CN(C)C(C)c2ccon2)c(OC)c1 (stereo unspecified)
inactive: [1] 1.9% | [2] 1.4% | [3] 0%

COc1ccccc1/C=C/CN1CCN(Cc2ccc(F)cc2)C(CCO)C1 (stereo unspecified)
inactive: [1] 5.5% | [2] -0.2% | [3] -1.4%

O=C(NCCN1CCOCC1)c1ccc(Cl)cc1
inactive: [1] 2.4% | [2] 1.2% | [3] -2%

COc1ccc(C2C3=C(OC(C)=O)c4ccccc4C3=Nc3c2c(=O)n(C)c(=O)n3C)cc1 (stereo unspecified)
inactive: [1] 4% | [2] 0.1% | [3] 2.9%

C#CCN(C)CCCOc1ccc(Cl)cc1Cl
inactive: [1] 1.1% | [2] -1.4% | [3] -10.6%

CN(C)CCOC(C)(c1ccccc1)c1ccccn1 (stereo unspecified)
inactive: [1] 1.4% | [2] 0.5% | [3] -3.8%

CCc1cc2c(C)cc(=O)oc2cc1OC(=O)C1CCCN1C(=O)OC(C)(C)C (stereo unspecified)
inactive: [1] 0.1% | [2] -1.6% | [3] -1.1%

COc1cc(CNCc2ccc(OC)c(OC)c2OC)cc(OC)c1
inactive: [1] 0.5% | [2] -0.7% | [3] 5.3%

NC(N)=N/N=C/c1c(Cl)cccc1Cl
inactive: [1] -0.2% | [2] 0.6% | [3] 0.5%

COc1ccc(NS(=O)(=O)c2ccc(N)cc2)nn1
inactive: [1] 7.2% | [2] 2% | [3] -0.1%

Cc1ccc2ncnc(NCCCCCC(=O)O)c2c1
inactive: [1] 1.7% | [2] -1.1% | [3] -4.7%

CC1(C)c2ccccc2N2CC(=O)NC21/C=C/c1ccco1 (stereo unspecified)
inactive: [1] 3.2% | [2] 0.5% | [3] 0.4%

CS(=O)(=O)NCc1ccc(C(=O)NCc2ccccc2)cc1
inactive: [1] 2.9% | [2] 0.5% | [3] -4.2%

CNC(=O)Oc1ccc2c(c1)[C@]1(C)CCN(C)[C@@H]1N2C
inactive: [1] -0.4% | [2] 1.1% | [3] 0.5%

Clc1ccc(CCNc2ncnc3nc[nH]c23)cc1
inactive: [1] 4.5% | [2] 0.1% | [3] -3.1%

CC1(C)CC(NCc2ccccc2)CCO1 (stereo unspecified)
inactive: [1] 9.4% | [2] 5.6% | [3] 1.1%

O=P(O)(O)CP(=O)(O)O
inactive: [1] -9% | [2] -3% | [3] -3.7%

COc1ccc(C2N3CC4(C)CN2CC(C)(C3)C4)cc1OC (stereo unspecified)
inactive: [1] -0.3% | [2] -1.6% | [3] -4.9%

COc1ccc(OC(C)C(=O)Nc2ccccc2F)cc1 (stereo unspecified)
inactive: [1] 0.8% | [2] -0.2% | [3] 1.9%

CC[C@H](CO)NCCN[C@H](CC)CO
inactive: [1] 2.2% | [2] -1.2% | [3] -10%

CCOCCn1c(C(C)O)nc2ccccc21 (stereo unspecified)
inactive: [1] 4% | [2] 0.3% | [3] 3.1%

CCOC(=O)c1ccc(NC(=S)NCCc2ccccc2F)cc1
inactive: [1] 4.9% | [2] 2.4% | [3] -2.3%

O=C(/C=C/c1ccccc1)NCC1(c2ccccc2)CCOCC1
inactive: [1] -1.5% | [2] 0.4% | [3] 3%

COc1ccc2cc([C@H](C)C(=O)O)ccc2c1
inactive: [1] 0.3% | [2] -0.1% | [3] -2.6%

COc1ccc(C(=O)/C=C2/c3ccccc3CC(C)(C)N2C)cc1
inactive: [1] -2.7% | [2] -1.8% | [3] -1.2%

Nc1c2c(nc3ccccc13)CCCC2
inactive: [1] 5.3% | [2] 1.5% | [3] -0.3%

COC(=O)C1=C(C)NC(C)=C(C(=O)OC)C1c1ccccc1[N+](=O)[O-]
inactive: [1] 5.8% | [2] 2.2% | [3] 2%

CCOc1ccccc1C(=O)NCCC(=O)O
inactive: [1] 2.8% | [2] 1.9% | [3] 0.2%

C[C@]12CC[C@@H]3c4ccc(O)cc4CC[C@H]3[C@@H]1CC[C@@H]2O
inactive: [1] 3.3% | [2] 1.1% | [3] -1.3%

COCCCC/C(=N\OCCN)c1ccc(C(F)(F)F)cc1
inactive: [1] -1.3% | [2] -0.2% | [3] -0.1%

COc1ccccc1C(=O)Oc1ccc2c(c1)O/C(=C\c1ccncc1)C2=O
inactive: [1] -0.7% | [2] 0.7% | [3] -8.2%

CC(=O)c1cccc(NC(=O)N[C@@H](CC(C)C)C(=O)O)c1
inactive: [1] -0.3% | [2] -1.7% | [3] -2.8%

CC1COc2c(N3CCN(C)CC3)c(F)cc3c(=O)c(C(=O)O)cn1c23 (stereo unspecified)
inactive: [1] -0.1% | [2] -0.3% | [3] 3.1%

CC1(C)C2CCC1(C(=O)O)c1nc3ccccc3nc12 (stereo unspecified)
inactive: [1] -0.2% | [2] -0.9% | [3] -0.2%

COc1cccc2c1OCC1COc3c(c(=O)n(C)c(=O)n3C)C21 (stereo unspecified)
inactive: [1] 1.5% | [2] 0.5% | [3] 0.2%

CC(C)(C)OC(=O)NCCC(=O)Oc1ccc2ccc(=O)oc2c1
inactive: [1] -1.5% | [2] -0.8% | [3] 0.5%

CC(C)C(=O)Nc1ccc2c3c(cccc13)CC2
inactive: [1] 1% | [2] 0.5% | [3] -3%

CCOC(=O)N1CCN(Cc2nc(Cc3cccc(F)c3)no2)CC1
inactive: [1] 1.3% | [2] 0% | [3] 3.3%

CC(C[N+](C)(C)C)OC(N)=O (stereo unspecified)
inactive: [1] -0.5% | [2] -0.4% | [3] 6.6%

CCN1C(=O)C(CC(=O)Nc2ccc(OC)cc2)N(CCc2ccc(F)cc2)C1=S (stereo unspecified)
inactive: [1] 0.2% | [2] 1.4% | [3] 1.4%

CCOC(=O)Nc1ccc2c(c1)N(C(=O)CCN1CCOCC1)c1ccccc1S2
inactive: [1] -1.6% | [2] -1.4% | [3] 0.2%

COc1cccc(OCC(O)CO)c1 (stereo unspecified)
inactive: [1] -1.4% | [2] -1.1% | [3] -9.1%

CC(C)[N+]1(C)[C@@H]2CC[C@H]1CC(OC(=O)C(CO)c1ccccc1)C2 (stereo partly specified)
inactive: [1] -2.9% | [2] 1% | [3] -3%

CCNC(=O)C12CCC(C)(C(=O)O1)C2(C)C (stereo unspecified)
inactive: [1] -1% | [2] -1% | [3] -7.4%

O=C(CCCn1c(=O)oc2ccccc21)N1CCN(c2ccc(F)cc2)CC1
inactive: [1] 1.1% | [2] 0.2% | [3] -4.7%

Cc1ccccc1NC(=O)NCCc1c[nH]c2ccccc12
inactive: [1] -1.9% | [2] -0.2% | [3] -3.6%
